Assay outcomes as filed in PubChem.
RXFP1 ag – RXFP1 (human) receptor agonism. Q9HBX9. AID 2676. Potency, µM (highest dose often 57.5 µM), for inactives: top-dose activation, actives largely listed as activators. 370,000 compounds, 0.3% hits. HEK293T-RXFP1 cAMP TR-FRET, 30 min; response scale: percent of porcine relaxin response, buffer zero; also: potency is read from the fitted curve at half-maximal effect; % is scaled to controls: 0 for no effect and ±100 for the full control effect; nearly all actives have a fitted effect of over 60% in size
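HEK293 cells stably expressing RXFP1, treated 30 min at 37C with compounds plus PDE4 inhibitor Ro 20174; cAMP measured by HTRF TR-FRET. Normalized to buffer and 29 nM porcine relaxin; EC50 by Hill fit.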
RXFP1 antagonist – RXFP1 (human) relaxin receptor antagonism; HEK293-RXFP1, relaxin-stimulated cAMP HTRF, 30 min; stronger effect = lower value; activity change, negative = inhibition, % at 57.5 µM; 350,000 compounds, 0.59% hits;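 active = activity change of -60% or lower, but not beyond a set lower limit; inconclusive = change between -60% and -40%, or beyond the set limit; inactive = change above -40%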; also: % is scaled to controls: 0 for no effect and ±100 for the full control effect
Giardia killer – Giardia lamblia killing | Giardia lamblia trophozoite viability | activity change, % at 7.66 µM, hits read low | 340,000 compounds, 0.15% hits | AID 540267; in the data active = activity change below about -80%; inconclusive = between about -30% and that limit;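 also: parasites exposed to compound for two days anaerobically before the ATP read; % is scaled to controls: 0 for no effect and ±100 for the full control effect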
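Viability, read as ATP luminescence: trophozoites at 100 cells/well, compound added, 48 hrs anaerobic at 37 deg C, then 15-30 min room-temperature development before reading.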
NPSR antagonist – blocks cAMP signaling of the human neuropeptide S receptor; Q6W5P4; CHO-NPSR cells, cAMP TR-FRET, antagonist mode; AID 1461; 220,000 compounds, 1% hits; Potency, µM (series often up to 38.3 µM), inactives show top-dose activity change, negative = inhibition, most hits filed as inhibitors; also: potency is read from the fitted curve at half-maximal effect; % is scaled to controls: 0 for no effect and ±100 for the full control effect; nearly all actives have a fitted effect of over 50% in size
Target sequence (Q6W5P4 whole entry, looked up): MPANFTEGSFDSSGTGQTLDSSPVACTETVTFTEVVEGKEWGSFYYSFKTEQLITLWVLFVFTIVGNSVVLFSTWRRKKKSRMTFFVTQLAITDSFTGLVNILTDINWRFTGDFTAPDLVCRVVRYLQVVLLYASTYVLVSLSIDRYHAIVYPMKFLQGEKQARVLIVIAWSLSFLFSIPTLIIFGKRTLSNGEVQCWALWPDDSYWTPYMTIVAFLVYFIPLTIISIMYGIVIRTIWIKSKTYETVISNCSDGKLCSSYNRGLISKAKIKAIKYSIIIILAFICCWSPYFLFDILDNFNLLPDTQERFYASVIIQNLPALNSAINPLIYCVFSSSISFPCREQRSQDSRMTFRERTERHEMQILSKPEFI
IL2 activator – IL-2 activation; activation, % (series mostly up to about 46 µM); 360,000 compounds, 0.065% hits; IL-2 activation reporter assay, cell-based qHTS; stimulated with anti-CD3/CD4/CD28 beads; in transgenic mouse T cells; in the data active = activation above about 50%; inconclusive = mostly about 30% to 49%; also: 0% is about no effect
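First, unstimulated transgenic mouse T cells were exposed to compound for 60 min. Next, anti-CD3/anti-CD4-coated beads with anti-CD28 were added. Finally, after 18 h at 37 degrees C, EGFP and DsRed were imaged.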
BRCA1 expr act – BRCA1 expression activation; MCF7-BRCA1-FFLuc reporter, luminescence, 48 h; response scale: scaled: vehicle 0%, 10 µM genistein 100%; Potency, µM (highest dose often 46.1 µM), for the others: at the highest dose activation, actives largely listed as activators; 380,000 compounds, 1.1% hits; AID 624202; also: potency is read from the fitted curve at half-maximal effect; nearly all actives have a fitted effect of over 80% in size
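Quantitative HTS in MCF7 cells stably reporting BRCA1 expression via firefly luciferase. Compound treatment lasts 48 h at 37 °C in phenol-red free MEM. Activation is expressed relative to genistein at 10 microM and DMSO.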
The depositor's hits bear a star; ? = inconclusive; nt = no result shown; [ ] = remark or other dose. Only some compounds are listed: those with a hit (about 1.9% of all), similar ones and a draw of the others. Unless noted, calls follow the shape of the dose curve; as a rule, active = well fitted curve in the direction sought with a large enough effect; inconclusive = small, poorly fitted or top-dose-only effect, or another doubt; inactive = no such curve, though single readings can be large; an effect the other way counts as inactive or inconclusive.

SMILES	RXFP1 ag	RXFP1 antagonist	Giardia killer	NPSR antagonist	IL2 activator	BRCA1 expr act
CC(C)(CNC(=O)c1ccc(-c2ccccc2Cl)o1)N1CCOCC1	1%	-11	10	nt	1	10µM*
N#CCCN(C(=O)CSc1ccc2c(c1)OCCO2)c1ccccc1	-2%	-12	8	-17%[46.1 µM]	-2	3%
O=[N+]([O-])c1ccccc1/C=C\C=N\N1CCN(c2ccccc2)CC1	1%	-2	?	-26%	2	32%
CCc1ccc(NC(=O)c2cc(C)on2)cc1	0%	-7	-25	5%[46.1 µM]	-4	?
COc1cccc(-c2cc(C(=O)N3CCCCCC3)no2)c1	1%	-5	-4	?	-1	?
COC(=O)CN1C(=O)[C@@H]2[C@H](C1=O)[C@@H]1CC(C(=O)OC)=C[C@@H](C(=O)OC)C3C1=C(C(=O)C31CCCCC1)[C@@H]2C (some centres not stated)	nt	nt	6	nt	nt	nt
CC(C)(C)N1CC(C(=O)Nc2ccc(S(=O)(=O)N3CCCCC3)cc2)CC1=O (configuration not stated)	0%	0	43	nt	2	6%
CCS(=O)(=O)c1ccc(OC)c(C(=O)OC)c1	nt	-27	nt	nt	nt	nt
CCN(CC)S(=O)(=O)c1ccc(C(=O)NCc2n[nH]c(=S)n2-c2ccc(Cl)c(Cl)c2)cc1	1%	-64*	-17	-6%	-1	-20%
CCc1ccc(-c2nc(NC(=O)c3ccc(OCC(=O)Nc4ccc(F)cc4)c(OC)c3)sc2C)cc1	32µM*	9	0	6.3µM*	2	-13%
Cc1ccc2c(c1)N(C(=O)Nc1cccc3c1CCCC3)CC(C)O2 (configuration not stated)	0%	?	nt	nt	nt	nt
O=C(CSc1nc2cc(Cl)ccc2o1)Nc1ccc(N2CCOCC2)cc1	-2%	-1	-10	-27%[46.1 µM]	-5	13µM*
CCCC(O)(c1ccc(CC)cc1)C(CN1CCOCC1)c1ccccc1 (configuration not stated)	-3%	-62*	-16	nt	-6	-50%
O=S1(=O)Nc2c(ccc3cccnc23)-c2ccccc21	-3%	-10	-8	3.2µM*	-3	-89%
CC(=O)c1cccc(NC(=O)Cc2noc3ccccc23)c1	-1%	-9	nt	nt	nt	nt
C[C@H]1C=CC(=O)C[C@H]1c1c(F)cccc1Cl	nt	nt	14	nt	nt	nt
Cc1[nH]c(=S)[nH]c(=O)c1Cc1ccccc1	-1%	-63*	12	-8%[46.1 µM]	-1	10%
O=C(c1ccc2c(=O)n(-c3ccccc3)c(=O)[nH]c2c1)N1CCN(Cc2cccs2)CC1	nt	nt	0	nt	nt	-7%
O=C(Nc1ccncc1)C1C(=O)c2ccccc2N(Cc2ccccc2)C1=O (configuration not stated)	nt	nt	-1	nt	nt	-4%
CN1CC[C@H](CN2c3ccccc3Sc3ccccc32)C1	nt	nt	nt	nt	nt	-22%
COC(=O)c1ccc2c(=O)n(CCCCCC(=O)N3CCN(c4cccc(C)c4C)CC3)c(=O)[nH]c2c1	3%	?	nt	nt	nt	nt
COc1cccc2cc(-c3ccccc3)c(=O)oc12	-2%	6	?	-12%	0	2.5µM*
CCOC(=O)c1csc(NC(=O)c2ccc(OCC)cc2)n1	3%	-3	-7	-7%	1	-6%
COc1ccc(-c2sc(N)nc2-c2ccccc2)cc1	nt	nt	6	nt	nt	3%
CCOC(=O)C1CCN(C(=O)c2cc3cc(C)ccc3[nH]2)CC1	1%	1	20	nt	1	2.8µM*
SMILES	RXFP1 ag	RXFP1 antagonist	Giardia killer	NPSR antagonist	IL2 activator	BRCA1 expr act
COc1ccc(O[C@H]2C=C[C@@H](c3ccccc3)O[C@@H]2COC(=O)CC/C(C)=N/O[C@@H](C)CN2CCCCc3nc(C)c(C)cc32)cc1	1%	nt	nt	16µM*	nt	nt
Cc1cc(C)nc(N/C=C(\C#N)C(=O)c2cccc(CSc3ccccc3)c2)n1	nt	nt	nt	nt	nt	83%
O=C(N/N=C/c1ccc(Br)cc1)c1ccc(Br)o1	2%	-23	-4	-6%	-6	7.9µM*
O=C(c1ccco1)N1CCN(C(=O)c2ccco2)CC1	nt	nt	nt	nt	0	19%
COc1ccc(N2C3=C(CC4=C2CC(C)(C)CC4=O)C(=O)CC(C)(C)C3)cc1	0%	24	2	2µM*	-4	-97%
CCOc1cc(/C=N/Nc2cccc(C(=O)O)c2)ccc1OC(=O)c1ccccc1	1%	-75*	-2	-31%	0	?
CC1CCCC(NC(=O)c2ccc3c(c2)OCO3)C1C (configuration not stated)	2%	31	-17	nt	0	3.5µM*
COC(=O)N(C)c1nc2ccccc2s1	0%	-16	6	10%[46.1 µM]	1	99%
CS(=O)(=O)N1CCN(c2ccccc2NC(=O)c2ccc(-c3ccc(Cl)cc3Cl)o2)CC1	0%	4	4	3.2µM*	1	-27%
CN(C)c1ccc(/C=C/c2ccnc3ccccc23)c(F)c1	nt	nt	nt	nt	nt	14%
Oc1ccccc1OCc1nc2ccccc2s1	-2%	1	-2	-5%[46.1 µM]	-2	73%
N#C/C(C(=O)N1CCCCC1)=C1\Nc2ccccc2S1	-2%	-10	-15	-16%[46.1 µM]	0	8.9µM*
O=C(Nc1ccc2oc(-c3ccccc3F)nc2c1)c1ccc([N+](=O)[O-])o1	0%	0	-96*	nt	-3	65%
COc1ccc2nc3sc(C(=O)N4CCN(c5ccc(F)cc5)CC4)cc3cc2c1	6%	nt	nt	nt	nt	7%
O=C(CSc1nc2[nH]c(=O)cc(O)c2s1)Nc1nncs1	nt	-4	-3	nt	-1	-5%
COc1ccccc1CNC(=O)Cc1ccccc1	0%	2	-20	nt	3	11µM*
O=C(C[n+]1ccc(Cl)c2ccc(Cl)cc21)c1ccc(F)cc1	nt	nt	nt	nt	nt	5%
O=C(NCc1ccccn1)Nc1cccc(NC(=O)NCc2ccccn2)c1	0%	-6	0	3%[46.1 µM]	0	?
CC1CCC(C(C)C)C(OC(=O)Cn2c(-c3ccccc3)[n+](C)c3ccccc32)C1 (configuration not stated)	0%	-71*	-28	?	-1	-86%
COC(=O)c1sc2cc(=O)n(-c3cccc(C(F)(F)F)c3)nc2c1O	-1%	-10	-8	10µM*	1	19%
O=C(CN1C(=O)c2ccccc2C1=O)Nc1ccc(S(=O)(=O)N2CCOCC2)cc1	2%	-82*	?	-9%	-1	6%
COCCn1c(SCC(=O)Nc2ccc3c(c2)OCCO3)nc2c(c1=O)SC(C)C2 (configuration not stated)	0%	-19	0	-7%[46.1 µM]	-2	8.9µM*
C=CCNC(=O)Nc1ccc2oc(C)nc2c1	1%	-2	7	-3%[46.1 µM]	0	2%
CC(C)C(=O)OCc1cccc(OC(=O)[C@@H]2N3C(=O)[C@@H](NC(=O)Cc4ccccc4)[C@H]3SC2(C)C)c1	nt	-18	nt	nt	nt	nt
COC(=O)c1sc2nc3c(cc2c1N)COC(C)(C)C3	1%	6	-14	18%[46.1 µM]	-1	4.5µM*
Cc1ccc(NC(=O)c2cc(-c3ccccc3)nn2-c2ccccc2)cc1	0%	nt	15	-36%	-4	-66%
